PrPC TRFRET = reduces human prion protein on the cell surface; AID 720596; P04156; inhibition, % at 13.8 µM; 370,000 compounds, 0.43% hits; cell surface PrPC, TR-FRET read-out; in the data active = inhibition above about 24%; also: 0% = median of the test wells and 100% = reference compound wells
PriA SSB inh = inhibitors of Klebsiella pneumoniae PriA binding to SSB C-terminal tail; inhibition, % at 33 µM; AlphaScreen SSBct-PriA binding, biotinylated peptide; 430,000 compounds, 0.6% hits; in the data active = inhibition mostly above about 37%, no sharp cut-off; inactive = mostly below about 20%;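 also: plate controls were negative control peptide for no effect and reference peptide for full effect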
SARS 3CLpro inh = SARS-CoV 3CLpro protease inhibition; inhibition, % at 6 µM; P0C6X7; AID 1706; recombinant SARS-CoV 3CLpro, quenched FRET peptide cleavage; 290,000 compounds, 0.14% hits; in the data active = inhibition above about 12%
PrP 5UTR inh = inhibition of PrP 5' UTR reporter expression. 340,000 compounds, 0.35% hits. cell-based PrP 5' UTR mRNA reporter, plate reader. inhibition, % (no concentration beside the values); in the data active = inhibition above about 52%; also: 0 = median of the neutral control wells
PfHsp40 rescue = restores yeast growth despite PfHsp40 toxicity | growth rescue, % at 12.5 µM | AID 504582 | 340,000 compounds, 0.68% hits | S. cerevisiae expressing PfHsp40, growth rescue, ATP luminescence; in the data active = growth rescue above about 28%, passing the limit was not always enough;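 also: yeast W303a lacking pdr1 and pdr3 grown in galactose medium; growth measured after three days at 30 °C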
Vc quorum ag = inducers of Vibrio cholerae quorum light production without autoinducers. V. cholerae BH1578 lux reporter, luminescence, 6 h. activation, % at 18.7 µM. 350,000 compounds, 0.16% hits; in the data active = activation mostly above about 9.7%, no sharp cut-off
Active calls of the source: *; i = inactive; u = inconclusive; x = no result given. Only some compounds are listed: those with a hit (about 1.6% of all), similar ones and a draw of the others.

SMILES	PrPC TRFRET	PriA SSB inh	SARS 3CLpro inh	PrP 5UTR inh	PfHsp40 rescue	Vc quorum ag
COc1ccc(/C=N/Nc2ccc([N+](=O)[O-])cc2)cc1O	-48	x	0	-70	42*	1
CC(C)Nc1nc(-c2ccccn2)nc(-c2ccccc2)c1C#N	5	-6	2	10	0	-1
COc1cnc(-c2ccccn2)nc1Oc1cc(Cl)cc(Cl)c1	x	63*	x	x	x	x
Cc1ccc(NC(=O)Nn2cnnc2)cc1	5	-17	-4	-15	0	i
O=C(CSCc1ccccc1)NCCn1nc(C(F)(F)F)cc1C1CC1	x	2	x	x	x	x
CC(C)(Oc1ccc(Cl)cc1)C(=O)NCCNc1ccc(Nc2ccccn2)nn1	x	31*	x	x	x	x
O=C1C[C@@H](C(=O)Nc2ccc3c(c2)OCO3)n2c(nc3ccccc32)N1	x	-7	x	x	x	x
CC(C(=O)Nc1ccccn1)N1C(=O)C2C3C=CC(C3)C2C1=O (configuration not stated)	7	-13	7	-18	1	0
CCc1ccc(S(=O)(=O)N=C2C=C(Nc3ccc(O)cc3)C(=O)c3ccccc32)cc1	x	95*	x	x	x	x
CN1c2ccccc2N(C)C1(C)c1ccccc1	1	42*	0	-9	1	3
O=c1cc(O)c2ncccc2[nH]1	x	129*	x	x	x	x
CCC(NC(=O)c1ccccc1NC(=O)c1ccccc1)C(=O)OC (configuration not stated)	-1	52*	-5	-11	u	0
S=C(NCc1ccccc1)N/N=C/c1ccccn1	x	i	x	x	x	x
CCC1(O)C(=O)OCc2c1cc1n(c2=O)Cc2cc3cc(O)ccc3nc2-1 (configuration not stated)	-16	0	x	23	-1	-1
Brc1cc(-c2ccccn2)nc(-c2ccccn2)c1	x	58*	x	x	x	x
COC(=O)C1=Nc2ccccc2C1=Cc1c(O)n(C)c(=O)n(C)c1=O	x	-11	x	x	x	x
Cc1cccc(OCc2nc(C#N)c(NCc3ccc4c(c3)OCO4)o2)c1	8	1	6	-8	29*	i
COc1ccc(S(=O)(=O)Nc2cc(Sc3ncn[nH]3)c(O)c3ccccc23)cc1	57*	x	6	x	x	x
C[C@H]1O[C@H]1P(=O)(O)O	1	-27	1	16	0	29*
O=C(CSc1nc2ccccc2c(=O)n1Cc1ccco1)N1CCCCCC1	-7	-17	3	-7	-1	i
Cn1nnnc1N=N/C(=N/Nc1ccccc1)c1ccccc1	15	x	2	13	234*	-1
Cc1cc(C)c(C(=O)C(C)OC(=O)Cn2cnc3c2c(=O)n(C)c(=O)n3C)cc1C (configuration not stated)	-8	5	x	-8	-1	i
N#CC(c1cccc(Cl)c1)c1ccc2c(C(F)(F)F)cc(C(F)(F)F)nc2n1 (configuration not stated)	-3	51*	1	0	0	0
CC(C)(C)c1nn2cnnc2n(/N=C\c2ccc(Cl)cc2)c1=O	x	11	x	x	x	x
CCOC(=O)CSc1nc2ccccc2n1C(=O)OCC	3	-12	-3	4	1	-1
SMILES	PrPC TRFRET	PriA SSB inh	SARS 3CLpro inh	PrP 5UTR inh	PfHsp40 rescue	Vc quorum ag
CCOC(=O)COc1ccccc1/C=C\[N+](=O)[O-]	x	-4	-1	-24	71*	0
CSc1nccc(-c2nn(-c3ccc(Cl)cc3)ccc2=O)n1	x	53*	x	x	x	x
CC(=O)NC(c1ccc(C)cc1)c1cc([N+](=O)[O-])c2cccnc2c1O (configuration not stated)	0	77	-3	-23	221*	0
Cc1onc(-c2c(F)cccc2Cl)c1C(=O)Nc1nc2c(s1)CCCC2	6	10	1	8	-1	-3
CC[n+]1c(/C=C/C=C/c2ccc(N(C)C)cc2)sc2ccccc21	-78	61*	-4	5	245*	i
COc1ccc(S(=O)(=O)CCCC(=O)Nc2ccc([N+](=O)[O-])cc2)cc1	x	-8	x	x	x	x
CCCN1CCCc2cc(CCNS(=O)(=O)c3ccc(F)c(Cl)c3)ccc21	x	47*	x	x	x	x
O=c1[nH]c2ccccc2nc1-c1cc(Br)ccc1NS(=O)(=O)c1ccccc1	x	-15	x	x	x	x
COc1ncc(NC(=O)Nc2cc(Cl)c(OC)cc2OC)c(N(C)C)n1	x	2	x	x	x	x
